Experimental data taken from PubChem BioAssay (EPA / NIEHS).
Inconclusive results are not listed. Calls of active or inactive are those of the source. How the source made its calls, unless noted: active means hit-call score of the fitted dose curve at least 0.9, where 1 is the maximum; inactive means score below 0.9.

Key:
[1] = CCTE_Shafer_MEA_acute_spike_number: CCTE's Neural Acute Assay for Total Number of Spikes, Shafer Lab (AID 2284008);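 on AC50: curve fitted for decrease in spike count so AC50 reflects inhibitors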
How it was run: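 Rat primary cortical neurons on 48-well MEA plates, DIV 13 or 15, at 37 C. 40 min baseline then 40 min with compound (0.03-40 uM); spikes detected at 8x rms noise, expressed as percent change from baseline.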

[2] = CCTE_Shafer_MEA_acute_firing_rate_mean: CCTE's Neural Acute Assay for Mean Firing Rate, Shafer Lab (AID 2284009);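 further: analyzed for loss of signal so actives lower firing rate relative to DMSO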
How it was run: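 Percent change in well-mean firing rate was derived from extracellular spikes detected at 8x rms noise (300-5000 Hz band-pass) before and after a 40-min compound exposure. Cultures were primary rat cortical neurons, tested at 0.03-40 uM.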

[3] = CCTE_Harrill_HTTr_Viability_MCF7: CCTE's 6-hour Cell Viability Assessment for the High-Throughput Transcriptomics (HTTr) Platform, in MCF-7 cells cultured in DMEM + 10% fetal bovine serum, Harrill Lab (AID 2284010)
How it was run: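 Cells were dosed with chemicals in an eight-point dilution series, imaged 6 hours later for propidium iodide uptake, and the endpoint was analyzed by bidirectional fitting against DMSO as negative control.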

[4] = CCTE_Harrill_HTTr_Apoptosis_MCF7: CCTE's 6-hour Apoptosis Assessment for the High-Throughput Transcriptomics (HTTr) Platform, in MCF-7 cells cultured in DMEM + 10% fetal bovine serum, Harrill Lab (AID 2284011)
How it was run: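 MCF-7 cells in DMEM + 10% FBS exposed 6 h to chemicals over an eight-point dilution series. Caspase-3/7 activation imaged by high-content CellEvent Green staining; fitted bidirectionally versus DMSO.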

[5] = CCTE_Harrill_HTTr_CellCount_MCF7: CCTE's Cell Proliferation Assessment for the High-Throughput Transcriptomics (HTTr) Platform, Harrill Lab (AID 2284012; active means hit-call score of the fitted dose curve at least 0.9, where 1 is the maximum;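 further: count of Hoechst-stained nuclei per well by high-content imaging in MCF-7 cells; cells exposed to compound for six hours; intended direction is loss of nuclei count meaning fewer cells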)
How it was run: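 Chemicals in eight-point dilution series are added to MCF-7 cells for six hours, nuclei are stained with Hoechst and imaged, and per-well nuclei counts are fitted in both directions relative to DMSO controls.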

[6] = CCTE_Shafer_MEA_acute_burst_number: CCTE's Neural Acute Assay for Single-Electrode Bursts, Shafer Lab (AID 2284013)
How it was run: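 Spontaneous network activity of primary rat cortical neurons was recorded extracellularly on microelectrode arrays at 37 C, with 40-min periods before and during exposure to 0.03-40 uM compound on DIV 13 or 15.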

[7] = CCTE_Shafer_MEA_acute_burst_duration_mean: CCTE's Neural Acute Assay for Mean Burst Duration, Shafer Lab (AID 2284014);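 further: hits are decreases in mean burst duration relative to DMSO controls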
How it was run: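 Read-out is the per-well percent change in mean burst duration (first to last spike within a single-electrode burst) between 40-min recordings before and after compound. Cultures were primary rat cortical neurons on MEAs, dosed at 0.03-40 uM on DIV 13 or 15.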

[8] = CCTE_Shafer_MEA_acute_interburst_interval_mean: CCTE's Neural Acute Assay for Mean Interburst Interval, Shafer Lab (AID 2284016);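 further: percent change of mean interburst interval versus each well's own pre-dose baseline; curves fitted for decrease in interburst interval relative to DMSO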
How it was run: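 MEA recording of spontaneous network bursting in primary rat cortical cultures; mean interburst interval was compared before and after a 40-min compound exposure (0.03-40 uM) and expressed as percent change, relative to DMSO.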

[9] = CCTE_Shafer_MEA_acute_burst_percentage_mean: CCTE's Neural Acute Assay for Percentage of Spikes in a Burst, Shafer Lab (AID 2284017);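 on AC50: curve fitted for loss of signal so potency reflects decreased burst percentage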
How it was run: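 Compounds were tested at 0.03-40 uM on primary rat cortical neuron networks grown over microelectrodes, with at least three wells per compound. Spontaneous firing was recorded for 40 min before and 40 min after dosing, and the change in burst percentage was computed per well.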

[10] = CCTE_Shafer_MEA_acute_burst_percentage_std: CCTE's Neural Acute Assay for Standard Deviation of Burst Percentage, Shafer Lab (AID 2284018);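 further: fitted in the negative direction so actives lower burst percentage SD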
How it was run: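 Value is percent change from baseline in the across-electrode SD of spikes-in-bursts percentage, wells with >/= 10 active electrodes. Acute 40-min exposure to 0.03-40 uM on DIV 13 or 15 rat cortical cultures, recorded at 37 C after 40-min baseline.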

[11] = CCTE_Shafer_MEA_acute_per_network_burst_spike_number_std: CCTE's Neural Acute Assay for Standard Deviation of Number of Spikes in a Network Burst, Shafer Lab (AID 2284020);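 further: fitted for decrease in spike-number SD versus DMSO so actives lower it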
How it was run: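 Spontaneous network activity of primary rat cortical neurons is recorded extracellularly before and after a 40-min compound exposure (0.03-40 uM) at 37 C. The endpoint is the well's percent change in burst spike-number SD.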

[12] = target: Nucleoli Translocation, AR (gene 367) (UniProt P10275); test: UPITT_HCI_U2OS_AR_TIF2_Nucleoli_Antagonist: University of Pittsburgh U2OS Androgen Receptor-Transcriptional Intermediary Factor 2 (AR-TIF2) Antagonism High Content Imaging Assay for Nucleoli Translocation (AID 2283997; active means hit-call score of the fitted dose curve at least 0.9, where 1 is the maximum)
How it was run: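 Measured quantity was AR-RFP fluorescence localized to nucleoli in engineered U2OS cells also bearing TIF2-GFP, acquired on automated high-content imagers. Primary testing used 20 uM compound; actives were confirmed in triplicate wells.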

[13] = target: Ratio of Nucleoli Translocation and Cytoplasm, AR (gene 367) (UniProt P10275); test: UPITT_HCI_U2OS_AR_TIF2_Nucleoli_Cytoplasm_Ratio_Antagonist: University of Pittsburgh U2OS Androgen Receptor-Transcriptional Intermediary Factor 2 (AR-TIF2) Antagonism High Content Imaging Assay for Ratio of Nucleoli Translocation and Cytoplasm (AID 2283999; active means hit-call score of the fitted dose curve at least 0.9, where 1 is the maximum;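 further: antagonists lower the DHT-driven ratio of nucleolar to cytoplasmic red signal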)
How it was run: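 Human osteosarcoma U2OS line, AR fused to RFP, coactivator TIF2 fused to GFP. Cpds 20 uM final, 0.2% DMSO (screen); 0.195–50 uM final, 0.5% DMSO (CRC). Endpoint: nucleoli/cytoplasm red signal ratio, DHT as baseline, loss-of-signal antagonist mode.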

[14] = CCTE_Simmons_MITO_basal_resp_rate: CCTE's HepG2 Seahorse XF Respirometric Screening Assay at Basal Respiratory State, Simmons Lab (AID 2284001); conditions: actives raise or lower the signal
How it was run: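 HepG2 respirometry; 7-pt titration 125 nM–100 uM final; kinetic OCR at 6 min intervals for 72 min; n=3 biological, technical singles; DMSO baseline, gain or loss fit; fenpyroximate (decrease) and 2,4-DNP (increase) controls.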

[15] = CCTE_Simmons_MITO_viability: CellTiter-Glo Viability Assessment for CCTE's HepG2 Seahorse XF Respirometric Screening Assay [post-hoc], Simmons Lab (AID 2284007; active means hit-call score of the fitted dose curve at least 0.9, where 1 is the maximum;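 on AC50: cells exposed to chemical for 90 min before the ATP read; actives lower ATP signal relative to DMSO baseline meaning reduced viability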)
How it was run: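 After the Seahorse oxygen-consumption sequence (basal, FCCP, rotenone/antimycin A; 72 min total), HepG2 viability was scored as ATP content by bioluminescence. Chemicals ran at seven concentrations up to 100 uM final for 90 min.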

[16] = target: Nucleoli Translocation, AR (gene 367) (UniProt P10275); test: UPITT_HCI_U2OS_AR_TIF2_Nucleoli_Agonist: University of Pittsburgh U2OS Androgen Receptor-Transcriptional Intermediary Factor 2 (AR-TIF2) Agonism High Content Imaging Assay for Nucleoli Translocation (AID 2283998; active means hit-call score of the fitted dose curve at least 0.9, where 1 is the maximum)
How it was run: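 U2OS cells expressing RFP-tagged human AR and GFP-tagged TIF2; red fluorescence in nucleoli quantified by high-content imaging. Primary screen at 20 uM final (0.2% DMSO); concentration-response 0.195–50 uM (0.5% DMSO), fitted upward versus DMSO.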

[17] = target: Ratio of Nucleoli Translocation and Cytoplasm, AR (gene 367) (UniProt P10275); test: UPITT_HCI_U2OS_AR_TIF2_Nucleoli_Cytoplasm_Ratio_Agonist: University of Pittsburgh U2OS Androgen Receptor-Transcriptional Intermediary Factor 2 (AR-TIF2) Agonism High Content Imaging Assay for Ratio of Nucleoli Translocation and Cytoplasm (AID 2284000; active means hit-call score of the fitted dose curve at least 0.9, where 1 is the maximum;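 further: hits raise the red nucleolar to cytoplasm ratio above vehicle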)
How it was run: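 Read-out first: nucleolar-to-cytoplasm ratio of red (AR-RFP) signal, quantified by high-content imaging in U2OS cells co-expressing TIF2-GFP. Activity is scored as signal increase over DMSO. Single-point screening used 20 uM final (0.2% DMSO).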

[18] = CCTE_Harrill_HTTr_Apoptosis_PRF_DMEM_12hr: (Pilot) CCTE's 12-hour Apoptosis Assessment for the High-Throughput Transcriptomics (HTTr) Platform, in MCF-7 cells cultured in phenol red-free DMEM + 10% charcoal-stripped fetal bovine serum, Harrill Lab (AID 2283985)
How it was run: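 MCF-7 cells in phenol red-free DMEM with 10% charcoal-stripped FBS, eight-point dilution series, 12 h exposure. Caspase-3/7 activation imaged by high content imaging with CellEvent Green reagent; bidirectional fit vs DMSO.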

[19] = CCTE_Harrill_HTTr_Apoptosis_PRF_DMEM_24hr: (Pilot) CCTE's 24-hour Apoptosis Assessment for the High-Throughput Transcriptomics (HTTr) Platform, in MCF-7 cells cultured in phenol red-free DMEM + 10% charcoal-stripped fetal bovine serum, Harrill Lab (AID 2283986)
How it was run: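 MCF-7 cells in phenol red-free DMEM with 10% charcoal-stripped FBS, exposed 24 h across an eight-point dilution series. Caspase-3/7 activation imaged with CellEvent Green by high content imaging; bidirectional fitting against DMSO.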

DIO1 (gene 1733) = test: CCTE_GLTED_hDIO1: CCTE's human Deiodinase 1 (DIO1) Inhibition Assay, Great Lakes Toxicology and Ecology Division (GLTED) Lab (AID 2283987; active means hit-call score of the fitted dose curve at least 0.9, where 1 is the maximum;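 further: isolated human DIO1 enzyme in a cell-free setup rather than cells; enzyme activity read as free iodide liberated from substrate via Sandell-Kolthoff colorimetry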)
How it was run: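 Cell-free human DIO1 enzyme incubated 3 h with test chemical; iodide freed from substrate then measured by Sandell-Kolthoff absorbance. Run in triplicate; loss of signal relative to DMSO taken as inhibition.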

Measured: AC50

Chain of Ratio of Nucleoli Translocation and Cytoplasm, AR (gene 367) (P10275 whole entry, looked up, the tested form may be a part): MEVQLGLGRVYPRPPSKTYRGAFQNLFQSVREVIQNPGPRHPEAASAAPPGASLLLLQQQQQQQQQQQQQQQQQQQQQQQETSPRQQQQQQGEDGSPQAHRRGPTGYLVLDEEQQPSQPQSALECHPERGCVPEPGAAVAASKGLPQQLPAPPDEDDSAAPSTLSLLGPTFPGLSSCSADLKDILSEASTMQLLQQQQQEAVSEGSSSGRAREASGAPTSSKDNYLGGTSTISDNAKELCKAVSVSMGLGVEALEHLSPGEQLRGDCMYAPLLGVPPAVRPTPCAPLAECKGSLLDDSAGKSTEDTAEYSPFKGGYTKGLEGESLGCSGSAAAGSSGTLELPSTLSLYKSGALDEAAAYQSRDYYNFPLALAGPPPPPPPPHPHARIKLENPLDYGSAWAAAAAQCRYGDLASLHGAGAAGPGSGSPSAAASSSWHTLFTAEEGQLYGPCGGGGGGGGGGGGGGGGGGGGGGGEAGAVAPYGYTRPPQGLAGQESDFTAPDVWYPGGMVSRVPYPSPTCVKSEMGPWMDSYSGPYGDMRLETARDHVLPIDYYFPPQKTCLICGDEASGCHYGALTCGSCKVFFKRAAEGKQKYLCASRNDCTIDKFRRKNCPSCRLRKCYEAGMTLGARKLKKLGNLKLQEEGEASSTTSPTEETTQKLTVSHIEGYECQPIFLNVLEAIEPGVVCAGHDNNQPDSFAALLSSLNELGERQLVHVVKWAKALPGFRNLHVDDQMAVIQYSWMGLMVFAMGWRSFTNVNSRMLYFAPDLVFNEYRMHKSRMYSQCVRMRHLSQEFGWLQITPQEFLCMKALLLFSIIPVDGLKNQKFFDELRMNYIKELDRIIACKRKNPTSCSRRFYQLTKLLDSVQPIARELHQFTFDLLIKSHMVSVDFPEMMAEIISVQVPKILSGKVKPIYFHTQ
Chain of Nucleoli Translocation, AR (gene 367) (P10275 whole entry, looked up): as the sequence (P10275 whole entry, looked up, the tested form may be a part) above

O=C(N[C@H](c1ccccc1)[C@@H]1CN2CCC1CC2)c1c(Cl)ccc(C(F)(F)F)c1Cl
inactive: [3] | [4] | [5] | [7] | [8] | [9] | [10] | [11]
active: [1] 1.55 µM | [2] 1.55 µM | [6] 1.68 µM

O=[N+]([O-])c1ccc(Oc2ccc(Cl)cc2Cl)cc1
inactive: [3] | [4] | [5] | [6] | [7] | [10]
active: [1] 9.28 µM | [2] 9.76 µM | [8] 4.1 µM | [9] 10.6 µM | [11] 10.8 µM

CNC(=O)Oc1cccc2c1OC(C)(C)C2
inactive: [12] | [13] | [3] | [4]

CC(C)(C)C(O)(CCc1ccc(Cl)cc1)Cn1cncn1 (configuration not stated)
inactive: [15] | [3] | [4] | [5] | [7] | [9] | [10] | [11]
active: [14] 39.6 µM | [1] 3.76 µM | [2] 3.75 µM | [6] 3.5 µM | [8] 5.9 µM

Nc1ccc(N=Nc2ccccc2)cc1
inactive: [14] | [15] | [3] | [4] | [5]

Nc1ccc(Cl)cc1N
inactive: [12] | [16] | [13] | [17] | [3] | [4] | [5]

CS(=O)(=O)NC(=O)c1cc(Oc2ccc(C(F)(F)F)cc2Cl)ccc1[N+](=O)[O-]
inactive: [18] | [19] | [3] | [4] | [5]

CC(C)(O)c1cnn2c(-c3ccc(F)c(-c4c(F)cccc4C#N)c3)cnc2n1
active: [1] 0.713 µM | [2] 0.789 µM | [6] 1.18 µM | [9] 20 µM | [11] 3.97 µM
not listed: [13] | [14] | [15] | [18] | [19] | DIO1 (gene 1733)
inactive: all other assays above

CCCCCOC(=O)c1ccccc1C(=O)OCCCCC
active: [1] 2.58 µM | [2] 2.58 µM | [6] 5.2 µM | [8] 1.49 µM | [9] 9.17 µM | [11] 4.73 µM
inactive: [3] | [4] | [5] | [7] | [10]

Cc1cc(N=Nc2ccccc2C)ccc1N
active: [12] 26.1 µM | [16] 77.9 µM | [17] 84.9 µM | [14] 25 µM | [9] 26.6 µM | [10] 28.9 µM
not listed: [5] | [18] | [19] | DIO1 (gene 1733)
inactive: all other assays above

c1ccc(N=Nc2ccccc2)cc1
inactive: [1] | [2] | [3] | [4] | [5] | [6] | [7] | [11]
active: [8] 34.6 µM | [9] 26.8 µM | [10] 36.2 µM

ClC1=C(Cl)C2(Cl)C3C(Cl)C=CC3C1(Cl)C2(Cl)Cl (configuration not stated)
inactive: [3] | [4] | [5] | [7] | [8] | [11]
active: [1] 7.52 µM | [2] 7.53 µM | [6] 20 µM | [9] 0.72 µM | [10] 20 µM

CO[C@@H]1[C@H](OC(=O)NC(=O)CCl)CC[C@]2(CO2)[C@H]1[C@@]1(C)O[C@@H]1CC=C(C)C
active: DIO1 (gene 1733) 17.8 µM
inactive: [12] | [16] | [13] | [17] | [3] | [4]

[Cl-].[Cl-].[Hg+2]
inactive: [3] | [4] | [5] | [6] | [8] | [10] | [11]
active: [14] 36.7 µM | [15] 15.3 µM | [1] 31.4 µM | [2] 31 µM | [7] 29.8 µM | [9] 20 µM

C[C@]12C=CC3=C4CCC(=O)C=C4CC[C@H]3[C@@H]1CC[C@@H]2O
inactive: [14] | [3] | [4] | [5]
active: [16] 0.00188 µM | [17] 0.00266 µM

Cc1ccc(N)c(N)c1
active: [9] 20 µM
inactive: [1] | [2] | [3] | [4] | [5] | [6] | [7] | [8] | [10] | [11]

Oc1ccc2ccc3cccc4ccc1c2c34
inactive: [3]
active: DIO1 (gene 1733) 100 µM | [4] 48.2 µM

CC(C)(OOC(C)(C)c1ccccc1)c1ccccc1
active: [12] 38.5 µM
not listed: [5] | [14] | [15] | [16] | [18] | [19] | DIO1 (gene 1733)
inactive: all other assays above
